Reference: PubChem BioAssay (NCATS)
“And” between values parts separate entries of the source, which are not always exact repeats. Equal entries are not always repeated. Results filed as inconclusive are left out. More than one record can exist for a structure, and the calls need not agree. The source made the active and inactive calls. Unless noted, calls come from the whole dose curve; as a rule, active = well fitted curve in either direction with a large enough effect (not every such curve was filed as active); inconclusive = small, poorly fitted or top-dose-only effect, or another doubt; inactive = flat fitted curve, though single readings scatter.

Columns and labels:
[1] = AP1 Signaling Pathway (AID 357); settings: ME-180 (cervical carcinoma) AP-1-bla reporter, EGF-induced, beta-lactamase ratio, 5 h; note: % is set by controls: 0 for no effect and ±100 for the full control effect
In short: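 AP-1-bla ME-180 cells with beta-lactamase reporter under AP-1 response element, stimulated with EC50 EGF; compounds titrated, 5 hours at 37 degrees Celsius. CCF4 read at 460/530 nm ratio; positive and negative modulators judged by AC50.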

[2] = target: Cytochrome P450 1A2 (Homo sapiens) (UniProt P05177); assay: p450-cyp1a2 (AID 410; calls by dose curve; note: potency is the fitted concentration of half-maximal effect;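 for activity change, negative = inhibition: -100% = full effect of reference inhibitor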); settings: recombinant CYP1A2, luciferin-ME demethylation, luminescence; series mostly up to 57 µM
Chain of Cytochrome P450 1A2 (Homo sapiens) (P05177 whole entry, looked up): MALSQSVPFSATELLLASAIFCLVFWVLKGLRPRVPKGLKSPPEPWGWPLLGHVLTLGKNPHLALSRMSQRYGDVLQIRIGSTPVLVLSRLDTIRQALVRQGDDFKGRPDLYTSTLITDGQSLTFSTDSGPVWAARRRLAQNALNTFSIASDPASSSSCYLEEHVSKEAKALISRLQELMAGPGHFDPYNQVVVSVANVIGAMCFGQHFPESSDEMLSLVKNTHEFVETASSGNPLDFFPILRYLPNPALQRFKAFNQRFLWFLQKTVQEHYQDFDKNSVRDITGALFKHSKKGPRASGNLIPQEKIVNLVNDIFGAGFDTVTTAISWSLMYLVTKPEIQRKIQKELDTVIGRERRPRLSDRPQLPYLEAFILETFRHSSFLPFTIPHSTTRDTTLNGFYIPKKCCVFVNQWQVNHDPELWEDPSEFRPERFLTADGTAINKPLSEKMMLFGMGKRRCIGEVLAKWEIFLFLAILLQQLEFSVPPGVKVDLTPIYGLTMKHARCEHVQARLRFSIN
In short: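 Luminescent readout of luciferin formed from Luciferin-ME by human CYP1A2; data normalized against complete inhibition by 57 uM furafylline. Enzyme 20nM, substrate 100uM at Km, 100mM KPO4 buffer, 60 min reaction at room temperature.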

[3] = NFAT Signaling Pathway (AID 444); settings: Jurkat NFAT-bla M1, carbachol, beta-lactamase ratio, 5 h;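 note: carbachol stimulus at about its EC50 of 1 µM final; % is set by controls: 0 for no effect and ±100 for the full control effect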
In short: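 Read-out: CCF4 FRET ratio (460 nm/530 nm) after 1 h RT dye loading, used for %activity and AC50 from titration series. Cells: Jurkat NFAT-β-lactamase/M1 line, treated with compound plus 1 uM carbachol for 5 h, 37 °C.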

[4] = target: Lysosomal acid glucosylceramidase (Homo sapiens) (UniProt P04062); assay: Glucocerebrosidase-p2 (AID 348; in the data active = potency below about 10 µM; note: potency is the fitted concentration of half-maximal effect); settings: purified GBA, blue fluorogenic substrate, 40 min
Chain of Lysosomal acid glucosylceramidase (Homo sapiens) (P04062 whole entry, looked up): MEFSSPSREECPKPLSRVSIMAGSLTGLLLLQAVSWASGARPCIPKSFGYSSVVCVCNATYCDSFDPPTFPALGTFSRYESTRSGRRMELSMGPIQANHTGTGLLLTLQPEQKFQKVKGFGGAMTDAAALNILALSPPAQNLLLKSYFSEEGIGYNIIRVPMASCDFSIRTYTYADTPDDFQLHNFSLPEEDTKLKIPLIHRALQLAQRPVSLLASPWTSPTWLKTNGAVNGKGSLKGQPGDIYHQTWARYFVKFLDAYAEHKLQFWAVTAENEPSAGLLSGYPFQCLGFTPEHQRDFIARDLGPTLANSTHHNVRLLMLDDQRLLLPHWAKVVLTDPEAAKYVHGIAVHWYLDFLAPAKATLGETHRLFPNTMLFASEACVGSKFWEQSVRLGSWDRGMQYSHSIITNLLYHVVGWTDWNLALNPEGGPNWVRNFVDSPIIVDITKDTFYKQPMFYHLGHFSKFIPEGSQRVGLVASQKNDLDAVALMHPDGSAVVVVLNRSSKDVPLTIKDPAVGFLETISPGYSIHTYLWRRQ
In short: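 Compounds titrated from 0.6 nM upwards against 0.2 nM enzyme in pH 5.9 citric acid/KH2PO4, taurocholate, tween-20; blue fluorogenic substrate 80 uM, 40 min room temperature, stopped and read Ex 365/Em 440 for AC50.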

[5] = Cell Viability - BJ (AID 421; calls by dose curve;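 note: potency is the fitted concentration of half-maximal effect; cells exposed to compound for 40 hours at 37 °C before readout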); settings: BJ fibroblast viability, qHTS
In short: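 Luminescent ATP signal (CellTiter-Glo, 20 min at room temperature) served as the read-out of viable BJ cells after 40 hours of compound treatment. Responses were scaled between DMSO and 100 uM tamoxifen, and AC50 values were obtained by Hill modeling.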

[6] = Cell Viability - Jurkat (AID 426;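 active = dose-dependent loss of cell ATP signal giving a full or clear fitted curve, ranked by lower potency value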;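 note: potency is the fitted concentration of half-maximal effect; cells exposed to compound for 40 hours at 37 °C before ATP read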); settings: qHTS
In short: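 qHTS, 1536-well; Jurkat E6-1, 5000 cells/well, complete medium; cpd 40 hr, 37 °C; CellTiter-Glo 20 min RT; luminescence. AC50 by Hill fit.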

[7] = Cell Viability - Hek293 (AID 427;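 active = compounds whose dose-response curve shows a full or clear partial loss of cell viability, called from curve shape rather than a numeric limit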;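 note: potency is the fitted concentration of half-maximal effect; cells exposed to compound for 40 hours at 37 °C before reading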); settings: qHTS
In short: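 Luminescent ATP read-out (CellTiter-Glo, 20 min RT) after 40 hr compound exposure at 37 °C in complete medium. Signal normalized to DMSO (basal) and 100 uM tamoxifen (100% inhibition); concentration-response fitted with the standard Hill equation to give AC50.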

[8] = Cell Viability - HepG2 (AID 433; calls by dose curve;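 note: potency is the fitted concentration of half-maximal effect; potency for ATP loss meaning cytotoxicity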); settings: qHTS
In short: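 HepG2 hepatocellular carcinoma cells (1500/well) were treated with compounds for 40 h at 37 °C in complete medium; intracellular ATP was read by CellTiter-Glo luminescence. Data were normalized to DMSO and 100 uM tamoxifen, and AC50 came from Hill fits.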

[9] = Cell Viability - MRC5 (AID 434; calls by dose curve;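 note: potency is the fitted concentration of half-maximal effect; potency reflects cytotoxicity seen as loss of intracellular ATP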); settings: MRC5 lung fibroblast viability, qHTS
In short: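 qHTS cytotoxicity in human lung fibroblast MRC5 cells; 40 hr treatment, 37 °C; cellular ATP by luciferase luminescence; DMSO = 0%, 100 uM tamoxifen = 100% inhibition; Hill-fit AC50.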

[10] = Cell Viability - SK-N-SH (AID 435; calls by dose curve;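 note: potency is the fitted concentration of half-maximal effect; compound exposure lasted 40 h at 37 °C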); settings: SK-N-SH neuroblastoma cell viability qHTS
In short: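 SK-N-SH human neuroblastoma cells (1500/well) were exposed to compounds in complete medium for 40 h at 37 °C, and intracellular ATP was then measured by CellTiter-Glo luminescence. AC50 was taken from Hill fits, normalized to DMSO and 100 uM tamoxifen.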

[11] = at 38 µM (top of the series) unless noted

C[N+](C)(CCCCCC[N+](C)(C)CCCN1C(=O)c2cccc3cccc(c23)C1=O)CCCN1C(=O)c2cccc3cccc(c23)C1=O
activity change, negative = inhibition ([1]; at 38 µM (top of the series)): 14% (inactive)
Potency [2]: inactive

CC(C)Cc1ccc([C@H](C)C(=O)O)cc1
activity change, negative = inhibition ([1]; at 17.2 µM (top of the series)): -1.53% (inactive)
activity change, negative = inhibition ([1]; at 38 µM (top of the series)): -1.91% (inactive) and 13.2% (inactive)
Potency [2]: inactive
activity change, negative = inhibition ([3]; at 17.2 µM (top of the series)): -2.57% (inactive)
activity change, negative = inhibition ([3]; at 38 µM (top of the series)): -3.84% (inactive) and 2.4% (inactive)

COc1ccccc1CNCCCCCCNCCCCCCCCNCCCCCCNCc1ccccc1OC
activity change, negative = inhibition ([1]; at 38 µM (top of the series)): -8.92% (inactive)
Potency [2]: inactive

CN(C)c1ccc(C(=C2C=CC(=[N+](C)C)C=C2)c2ccccc2)cc1
Potency [4]: > 11.4 µM (inactive)
activity change, negative = inhibition ([1]; at 7.69 µM (top of the series)): 0.139% (inactive)
Potency [5]: 1.14 µM (active)
Potency [6]: 0.0233 µM (active)
Potency [7]: 0.244 µM (active)
Potency [8]: 0.494 µM (active)
Potency [9]: 0.458 µM (active)
Potency [10]: 0.052 µM (active)

N#C/C(=C\c1ccc(O)c(O)c1)C(=O)NCCCc1ccccc1
activity change, negative = inhibition ([1]; at 17.2 µM (top of the series)): -12.8% (inactive)
Potency [2]: 12.6 µM (active)

O=Nc1ccc2oc(=O)ccc2c1
activity change, negative = inhibition ([1]; at 38 µM (top of the series)): 22.8% (inactive)

O=c1[nH]c2ccccc2n1CCCN1CCN(C(c2ccccc2)c2ccccc2)CC1
activity change, negative = inhibition ([1]; at 17.2 µM (top of the series)): -6.95% (inactive)
activity change, negative = inhibition ([1]; at 38 µM (top of the series)): -17.6% (inactive)
Potency [2]: 25.1 µM (active)

Oc1ccccc1O
activity change, negative = inhibition ([1]; at 38 µM (top of the series)): -9.38% (inactive)
Potency [2]: inactive
Potency [5]: > 92 µM (inactive)
Potency [6]: 3.17 µM (active)
Potency [7]: 30.1 µM (active)
Potency [8]: > 92 µM (inactive)
Potency [9]: > 92 µM (inactive)
Potency [10]: > 92 µM (inactive)
activity change, negative = inhibition [3, 11]: 1.49% (inactive)

CN1[C@@H]2CC[C@H]1CC(OC(c1ccccc1)c1ccccc1)C2 (stereo partly drawn)
Potency [4]: > 11.4 µM (inactive)
activity change, negative = inhibition ([1]; at 7.69 µM (top of the series)): 12.3% (inactive)
Potency [2]: inactive
activity change, negative = inhibition [3, 11]: -83.5% [at 7.69 µM] (active)

Fc1ccc(C(OCCCc2cnc[nH]2)c2ccc(F)cc2)cc1
activity change, negative = inhibition ([1]; at 38 µM (top of the series)): 26.5% (inactive)
Potency [2]: 0.1 µM (active)

CN=c1nc(-c2ccccc2)n(-c2ccccc2)s1
activity change, negative = inhibition ([1]; at 38 µM (top of the series)): 20.8% (inactive)
Potency [2]: 5.01 µM (active)

Nc1ccc(O)c(C(=O)O)c1
activity change, negative = inhibition ([1]; at 17.2 µM (top of the series)): 12.5% (inactive)
Potency [2]: inactive
Potency [5]: > 92 µM (inactive)
Potency [6]: > 92 µM (inactive)
Potency [7]: > 92 µM (inactive)
Potency [8]: > 92 µM (inactive)
Potency [9]: > 92 µM (inactive)
Potency [10]: > 92 µM (inactive)
activity change, negative = inhibition [3, 11]: -25.5% [at 17.2 µM] (inactive)

NC[C@@H]1O[C@H](C23CC4CC(CC(C4)C2)C3)Cc2c1ccc(O)c2O
activity change, negative = inhibition ([1]; at 38 µM (top of the series)): -6.97% (inactive)
Potency [2]: inactive

O=C1C(SCCO)=C(SCCO)C(=O)c2ccccc21
activity change, negative = inhibition ([1]; at 38 µM (top of the series)): -104% (active)
Potency [2]: 12.6 µM (active) and 631 nM (active)
activity change, negative = inhibition [3, 11]: -94.5% (active)

O=C(c1cc(O)c(O)c([N+](=O)[O-])c1)c1ccccc1F
activity change, negative = inhibition ([1]; at 38 µM (top of the series)): -17.8% (inactive)
Potency [2]: inactive
activity change, negative = inhibition [3, 11]: 0.576% (inactive)

O=C(O)c1ccccc1Nc1cccc(C(F)(F)F)c1
activity change, negative = inhibition ([1]; at 17.2 µM (top of the series)): -4.38% (inactive) and -13.2% (inactive)
Potency [2]: 3.98 µM (active)
activity change, negative = inhibition [3, 11]: -44% [at 17.2 µM] (inactive)

CN1[C@@H](CC(=O)c2ccccc2)CCC[C@H]1C[C@H](O)c1ccccc1
activity change, negative = inhibition ([1]; at 17.2 µM (top of the series)): 1.25% (inactive)

Clc1ccc(N2CCN(Cc3c[nH]c4ncccc34)CC2)cc1
activity change, negative = inhibition ([1]; at 38 µM (top of the series)): -4.78% (inactive)
Potency [2]: inactive and 15.8 µM (active)
activity change, negative = inhibition [3, 11]: -18.8% (inactive)

O=C(O)CC[C@@H](C(=O)O)N1C(=O)c2ccccc2C1=O
Potency [4]: > 11.4 µM (inactive)
activity change, negative = inhibition ([1]; at 7.69 µM (top of the series)): -7.49% (inactive)
activity change, negative = inhibition ([1]; at 38 µM (top of the series)): 3.98% (inactive)
Potency [2]: inactive
activity change, negative = inhibition ([3]; at 7.69 µM (top of the series)): 15.2% (inactive)
activity change, negative = inhibition ([3]; at 38 µM (top of the series)): -1.84% (inactive)

Cc1ccc(O)c(N=Nc2ccccc2)n1
activity change, negative = inhibition ([1]; at 38 µM (top of the series)): 17.2% (inactive)
Potency [2]: 794 nM (active) and 158 nM (active)
activity change, negative = inhibition [3, 11]: -10.8% (inactive)

CCCN(CC1CC1)c1nc(C)nc(Nc2c(Cl)cc(Cl)cc2Cl)c1Cl
activity change, negative = inhibition ([1]; at 38 µM (top of the series)): 18.7% (inactive)
Potency [2]: inactive

COc1cccc(C(=O)NCCN2CCN(c3ccc(Cl)cc3)CC2)c1
activity change, negative = inhibition ([1]; at 38 µM (top of the series)): -7.5% (inactive)
Potency [2]: 12.6 µM (active)
activity change, negative = inhibition [3, 11]: 2.58% (inactive)

NCCSSCCN
Potency [4]: > 11.4 µM (inactive)
activity change, negative = inhibition ([1]; at 7.69 µM (top of the series)): -2.06% (inactive)
activity change, negative = inhibition ([1]; at 38 µM (top of the series)): -9.31% (inactive)
Potency [2]: inactive
activity change, negative = inhibition ([3]; at 7.69 µM (top of the series)): 0.926% (inactive)
activity change, negative = inhibition ([3]; at 38 µM (top of the series)): -3.66% (inactive)

NC(N)=NC(=O)c1nc(Cl)c(N2CCCCCC2)nc1N
activity change, negative = inhibition ([1]; at 38 µM (top of the series)): 21.5% (inactive)
Potency [2]: 1 µM (active)

N=C(N)SCCc1ccc(CCSC(=N)N)cc1
activity change, negative = inhibition ([1]; at 38 µM (top of the series)): 14.8% (inactive)
Potency [2]: inactive

CCCSc1ccc2nc(NC(=O)OC)[nH]c2c1
activity change, negative = inhibition ([1]; at 17.2 µM (top of the series)): 11.3% (inactive) and 5.12% (inactive)
Potency [2]: 0.398 µM (active)

NCCCS(=O)(=O)O
activity change, negative = inhibition ([1]; at 38 µM (top of the series)): -1.95% (inactive)
Potency [2]: inactive
activity change, negative = inhibition [3, 11]: 29% (inactive)
